Experimental data from PubChem BioAssay (EPA / NIEHS).
Several values for one entry are separate records, joined by “and”; a condition that tells them apart may be missing. Identical values can stand only once. Records with an inconclusive call do not appear. More than one record can exist for a structure, and the calls need not agree. Activity calls are given as the source filed them. Rule for the calls, unless noted: active = hit-call score of the fitted dose curve at least 0.9, where 1 is the maximum; inconclusive = response in the unintended direction; inactive = score below 0.9.

Columns and labels:
[1] = BSK_4H_Eotaxin3: BioMAP Diversity Plus: 4H Assay for Eotaxin 3 Biomarker Activity (AID 2283000; active = hit-call score of the fitted dose curve at least 0.9, where 1 is the maximum; inactive = score below 0.9;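 note: CCL26 protein level quantified by ELISA in parallel with SRB cytotoxicity check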); conditions: primary human endothelial cells (HUVEC); actives raise or lower the signal
Summary of the method: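 Endothelial primary cells (human umbilical vein) exposed to compound for 24 h. ELISA detection of Eotaxin-3.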

[2] = read-out: Intercellular Adhesion Molecule 1 (ICAM1), ICAM1 (gene 3383); assay: BSK_3C_ICAM1: BioMAP Diversity Plus: 3C Assay for Intercellular Adhesion Molecule 1 (ICAM1) Biomarker Activity (AID 2283003; active = hit-call score of the fitted dose curve at least 0.9, where 1 is the maximum; inactive = score below 0.9); conditions: primary human endothelial cells (HUVEC); actives raise or lower the signal
Summary of the method: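 HUVEC primary cells stimulated under 3C conditions; ICAM1 measured by ELISA 24 h after compound dosing. Curves fitted bidirectionally against the DMSO baseline. Overt cytotoxicity checked by SRB staining of parallel cultures.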

[3] = BSK_3C_Proliferation: Cell Proliferation Assessment in the BioMAP Diversity Plus: 3C Assay (AID 2283006; active = hit-call score of the fitted dose curve at least 0.9, where 1 is the maximum; inactive = score below 0.9;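 note: potency may reflect either rise or fall in cell number versus DMSO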); conditions: primary human endothelial cells (HUVEC)
Summary of the method: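 Subconfluent HUVEC (3C system) cultured with chemical; relative cell number read at 48 h by sulforhodamine B total-protein staining (0.1% SRB after 10% TCA fixation, 560 nm). Bidirectional fit relative to DMSO.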

[4] = read-out: Interleukin-1 alpha (IL1a), IL1A (gene 3552); assay: BSK_BE3C_IL1a: BioMAP Diversity Plus: BE3C Assay for Interleukin-1 alpha (IL1a) Biomarker Activity (AID 2283016; active = hit-call score of the fitted dose curve at least 0.9, where 1 is the maximum; inactive = score below 0.9); conditions: primary human bronchial epithelial cells; actives raise or lower the signal
Summary of the method: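 Human primary bronchial epithelial cells, 24 h chemical exposure; IL-1a quantified by ELISA, fitted bidirectionally against DMSO. Cytotoxicity assessed in parallel by SRB total-protein staining at the time of measurement.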

[5] = read-out: Monocyte Chemoattractant Protein-1 (MCP1), CCL2 (gene 6347); assay: BSK_3C_MCP1: BioMAP Diversity Plus: 3C Assay for Monocyte Chemoattractant Protein-1 (MCP1) Biomarker Activity (AID 2283017; active = hit-call score of the fitted dose curve at least 0.9, where 1 is the maximum; inactive = score below 0.9); conditions: primary human endothelial cells (HUVEC); actives raise or lower the signal
Summary of the method: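 Endothelial cells from human umbilical vein are dosed with chemical, cultured 24 h, then assayed for MCP-1 by ELISA; both increases and decreases are modelled against DMSO controls.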

[6] = read-out: Monocyte Chemoattractant Protein-1 (MCP1), CCL2 (gene 6347); assay: BSK_4H_MCP1: BioMAP Diversity Plus: 4H Assay for Monocyte Chemoattractant Protein-1 (MCP1) Biomarker Activity (AID 2283018; active = hit-call score of the fitted dose curve at least 0.9, where 1 is the maximum; inactive = score below 0.9); conditions: primary human endothelial cells (HUVEC); actives raise or lower the signal
Summary of the method: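 Human umbilical vein endothelial cells (4H system) exposed to chemicals for 24 h in 96-well format. MCP-1 measured by ELISA; bidirectional fitting against DMSO, with SRB total-protein staining in parallel cultures for cytotoxicity.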

[7] = read-out: Human Leukocyte Antigen - DR isotype (HLADR), HLA-DRA (gene 3122); assay: BSK_3C_HLADR: BioMAP Diversity Plus: 3C Assay for Human Leukocyte Antigen - DR isotype (HLADR) Biomarker Activity (AID 2283019; active = hit-call score of the fitted dose curve at least 0.9, where 1 is the maximum; inactive = score below 0.9); conditions: primary human endothelial cells (HUVEC); actives raise or lower the signal
Summary of the method: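 Endothelial cells from human umbilical vein are treated with test chemical; after 24 h, HLA-DR levels are measured by ELISA. Data are fitted in both directions using DMSO as the baseline.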

[8] = molecular target: human Peroxisome Proliferator-activated Receptor alpha (PPARa), PPARA (gene 5465) (UniProt Q07869); assay: ATG_PPARa_TRANS: Attagene TRANS-FACTORIAL HepG2 Assay for human Peroxisome Proliferator-activated Receptor alpha (PPARa) (AID 2283001);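 for AC50: potency for gain of reporter signal over DMSO so agonist or activator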
Summary of the method: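 Read-out is fluorescence of reporter cDNA fragments resolved by capillary electrophoresis after RT-PCR. Human HepG2 liver cells carried transfected PPARa-Gal4 chimera and GAL4-UAS reporter units, treated 24 h; activity scored as increase over DMSO.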

[9] = molecular target: human Peroxisome Proliferator-activated Receptor delta (PPARd), PPARD (gene 5467) (UniProt Q03181); assay: ATG_PPARd_TRANS: Attagene TRANS-FACTORIAL HepG2 Assay for human Peroxisome Proliferator-activated Receptor delta (PPARd) (AID 2283002)
Summary of the method: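 Cell-based TRANS reporter: HepG2, transient MRTU transfection, 24 h exposure. Readout = reporter mRNA (RT-PCR/CE, 6-FAM). Gain-of-signal fit vs DMSO control.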

[10] = molecular target: Peroxisome proliferator-activated receptor gamma (Homo sapiens) (UniProt P37231); assay: ATG_PPARg_TRANS: Attagene TRANS-FACTORIAL HepG2 Assay for human Peroxisome Proliferator-activated Receptor-gamma (PPARg) (AID 2283007)
Summary of the method: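 Read-out: reporter mRNA induction, detected by fluorescence after RT-PCR and capillary electrophoresis. Transiently transfected human HepG2 liver cells carrying a chimeric NR-Gal4 construct were dosed for 24 h; activity was fitted upward relative to DMSO.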

[11] = molecular target: Nuclear receptor subfamily 1 group I member 2 (Homo sapiens) (UniProt O75469); assay: ATG_PXR_TRANS: Attagene TRANS-FACTORIAL HepG2 Assay for human Pregnane X Receptor (PXR) (AID 2283008)
Summary of the method: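 Fluorescence intensity of FAM-labelled, HpaI-digested reporter amplicons, separated by capillary electrophoresis, quantifies induction. HepG2 cells with PXR-Gal4 trans-reporter system were exposed 24 h; DMSO defines baseline.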

[12] = molecular target: human RAR-related Orphan Receptor gamma (RORg), RORC (gene 6097) (UniProt P51449); assay: ATG_RORg_TRANS: Attagene TRANS-FACTORIAL HepG2 Assay for human RAR-related Orphan Receptor gamma (RORg) (AID 2283011)
Summary of the method: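 Activity is scored as increase in GAL4-UAS reporter mRNA over DMSO, detected by fluorescent RT-PCR and capillary electrophoresis in HepG2 cells transiently expressing a RORg-Gal4 chimera, 24 h after dosing.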

[13] = molecular target: Retinoic acid receptor RXR-alpha (Homo sapiens) (UniProt P19793); assay: ATG_RXRa_TRANS: Attagene TRANS-FACTORIAL HepG2 Assay for human Retinoid X Receptor alpha (RXRa) (AID 2283012)
Summary of the method: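 HepG2 cells transiently transfected with GAL4-UAS reporter units and chimeric RXRa-Gal4 protein, treated 24 h. Reporter mRNA measured by RT-PCR, fluorescent labelling, HpaI digestion and capillary electrophoresis. Induction fitted against DMSO.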

[14] = molecular target: human Retinoid X Receptor beta (RXRb), RXRB (gene 6257) (UniProt P28702); assay: ATG_RXRb_TRANS: Attagene TRANS-FACTORIAL HepG2 Assay for human Retinoid X Receptor beta (RXRb) (AID 2283013)
Summary of the method: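 HepG2 cells were transiently transfected with multiplexed GAL4-UAS reporters and a chimeric RXRb-Gal4 construct, then exposed for 24 h. Reporter mRNA was quantified by RT-PCR, FAM labeling, HpaI digestion and capillary electrophoresis; gain of signal was scored against DMSO.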

[15] = molecular target: human Thyroid Receptor alpha (THRa1), THRA (gene 7067) (UniProt P10827); assay: ATG_THRa1_TRANS: Attagene TRANS-FACTORIAL HepG2 Assay for human Thyroid Receptor alpha (THRa1) (AID 2283014)
Summary of the method: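 First, HepG2 cells receive multiple GAL4-UAS reporter units and the chimeric receptor. They are then dosed for 24 h, after which RNA is reverse-transcribed, amplified, labelled, HpaI-cut and sized by capillary electrophoresis; gain relative to DMSO is scored.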

[16] = molecular target: human RAR-related Orphan Receptor beta (RORb), RORB (gene 6096) (UniProt Q92753); assay: ATG_RORb_TRANS: Attagene TRANS-FACTORIAL HepG2 Assay for human RAR-related Orphan Receptor beta (RORb) (AID 2283010)
Summary of the method: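 HepG2 cells transiently transfected with GAL4-UAS reporter units expressing chimeric NR-Gal4 protein; reporter mRNA measured 24 h after dosing by RT-PCR, 6-FAM labelling and capillary electrophoresis. Gain-of-signal fitted relative to DMSO baseline.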

[17] = molecular target: human Retinoic Acid Receptor gamma (RARg), RARG (gene 5916) (UniProt P13631); assay: ATG_RARg_TRANS: Attagene TRANS-FACTORIAL HepG2 Assay for human Retinoic Acid Receptor gamma (RARg) (AID 2283009)
Summary of the method: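 HepG2 transiently transfected with GAL4-UAS reporter units and chimeric NR-Gal4 constructs; 24 h compound exposure. Reporter mRNA quantified by RT-PCR, FAM labeling, HpaI digestion and capillary electrophoresis; gain-of-signal versus DMSO.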

Measured: AC50

Sequence of human RAR-related Orphan Receptor beta (RORb), RORB (gene 6096) (Q92753 whole entry, looked up, the tested form may be a part): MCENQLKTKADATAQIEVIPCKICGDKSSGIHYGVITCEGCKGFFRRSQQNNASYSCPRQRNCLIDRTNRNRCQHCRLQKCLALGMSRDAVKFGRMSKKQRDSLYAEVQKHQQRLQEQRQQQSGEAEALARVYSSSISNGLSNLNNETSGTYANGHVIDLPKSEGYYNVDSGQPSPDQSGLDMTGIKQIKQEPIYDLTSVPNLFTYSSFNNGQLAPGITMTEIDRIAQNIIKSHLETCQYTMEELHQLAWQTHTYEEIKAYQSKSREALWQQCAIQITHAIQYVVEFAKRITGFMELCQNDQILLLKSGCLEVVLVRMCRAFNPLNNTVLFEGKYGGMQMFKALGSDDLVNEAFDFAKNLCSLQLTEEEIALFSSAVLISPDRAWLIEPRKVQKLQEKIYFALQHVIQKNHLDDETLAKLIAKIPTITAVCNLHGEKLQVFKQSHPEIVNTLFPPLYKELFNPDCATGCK
Sequence of Peroxisome proliferator-activated receptor gamma (Homo sapiens) (P37231 whole entry, looked up, the tested form may be a part): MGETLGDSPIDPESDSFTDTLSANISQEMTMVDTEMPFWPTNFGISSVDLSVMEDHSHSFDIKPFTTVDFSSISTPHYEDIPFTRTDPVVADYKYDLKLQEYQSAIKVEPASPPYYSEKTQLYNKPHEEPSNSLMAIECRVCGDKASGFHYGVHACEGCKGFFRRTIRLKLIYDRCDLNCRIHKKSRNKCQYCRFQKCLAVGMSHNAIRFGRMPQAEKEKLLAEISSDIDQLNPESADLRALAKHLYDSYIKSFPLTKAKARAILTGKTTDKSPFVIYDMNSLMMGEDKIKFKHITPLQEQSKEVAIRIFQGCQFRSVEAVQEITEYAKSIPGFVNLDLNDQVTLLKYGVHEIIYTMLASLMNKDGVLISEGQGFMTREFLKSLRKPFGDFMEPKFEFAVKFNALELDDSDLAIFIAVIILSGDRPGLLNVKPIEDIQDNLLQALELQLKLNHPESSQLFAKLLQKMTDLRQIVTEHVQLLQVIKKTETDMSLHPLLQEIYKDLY
Sequence of human Retinoid X Receptor beta (RXRb), RXRB (gene 6257) (P28702 whole entry, looked up, the tested form may be a part): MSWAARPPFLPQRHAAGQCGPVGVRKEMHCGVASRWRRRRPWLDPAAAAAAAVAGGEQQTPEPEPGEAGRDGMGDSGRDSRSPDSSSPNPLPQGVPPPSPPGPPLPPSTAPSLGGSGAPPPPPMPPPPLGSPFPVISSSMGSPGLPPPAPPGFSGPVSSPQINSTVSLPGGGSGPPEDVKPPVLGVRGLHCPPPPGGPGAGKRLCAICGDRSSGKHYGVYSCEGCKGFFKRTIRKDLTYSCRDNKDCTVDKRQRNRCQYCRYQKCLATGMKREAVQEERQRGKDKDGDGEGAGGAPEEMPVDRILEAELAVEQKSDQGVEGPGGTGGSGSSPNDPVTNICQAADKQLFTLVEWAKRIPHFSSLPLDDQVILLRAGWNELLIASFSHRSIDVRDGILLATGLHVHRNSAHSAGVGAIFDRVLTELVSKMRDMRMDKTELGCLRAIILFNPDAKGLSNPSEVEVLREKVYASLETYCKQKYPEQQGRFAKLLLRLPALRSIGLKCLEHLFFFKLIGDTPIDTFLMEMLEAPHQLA
Sequence of human Thyroid Receptor alpha (THRa1), THRA (gene 7067) (P10827 whole entry, looked up, the tested form may be a part): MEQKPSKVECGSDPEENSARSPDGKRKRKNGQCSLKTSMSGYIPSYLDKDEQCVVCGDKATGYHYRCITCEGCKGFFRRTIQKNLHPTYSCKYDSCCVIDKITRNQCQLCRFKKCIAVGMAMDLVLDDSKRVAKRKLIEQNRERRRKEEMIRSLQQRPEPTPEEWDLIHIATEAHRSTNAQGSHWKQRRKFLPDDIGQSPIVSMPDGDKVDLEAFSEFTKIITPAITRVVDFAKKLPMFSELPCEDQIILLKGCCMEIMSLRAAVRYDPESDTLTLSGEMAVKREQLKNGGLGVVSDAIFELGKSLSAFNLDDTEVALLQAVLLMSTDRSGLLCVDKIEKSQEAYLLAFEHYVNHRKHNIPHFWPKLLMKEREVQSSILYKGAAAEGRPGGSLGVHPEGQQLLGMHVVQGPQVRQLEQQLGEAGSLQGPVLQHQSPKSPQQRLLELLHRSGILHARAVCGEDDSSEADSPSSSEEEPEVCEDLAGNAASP
Sequence of Nuclear receptor subfamily 1 group I member 2 (Homo sapiens) (O75469 whole entry, looked up, the tested form may be a part): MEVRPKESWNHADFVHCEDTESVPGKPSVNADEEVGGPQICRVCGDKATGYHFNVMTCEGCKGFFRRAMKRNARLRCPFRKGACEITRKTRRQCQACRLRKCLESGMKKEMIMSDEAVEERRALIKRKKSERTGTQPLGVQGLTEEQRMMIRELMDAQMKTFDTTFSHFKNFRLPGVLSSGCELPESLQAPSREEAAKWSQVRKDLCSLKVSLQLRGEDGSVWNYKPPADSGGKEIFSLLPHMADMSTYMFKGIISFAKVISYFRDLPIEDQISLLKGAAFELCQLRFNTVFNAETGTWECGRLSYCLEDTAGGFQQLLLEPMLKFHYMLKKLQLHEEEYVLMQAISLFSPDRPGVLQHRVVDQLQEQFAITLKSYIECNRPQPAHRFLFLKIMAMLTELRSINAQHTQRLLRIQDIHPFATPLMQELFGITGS
Sequence of human Peroxisome Proliferator-activated Receptor alpha (PPARa), PPARA (gene 5465) (Q07869 whole entry, looked up, the tested form may be a part): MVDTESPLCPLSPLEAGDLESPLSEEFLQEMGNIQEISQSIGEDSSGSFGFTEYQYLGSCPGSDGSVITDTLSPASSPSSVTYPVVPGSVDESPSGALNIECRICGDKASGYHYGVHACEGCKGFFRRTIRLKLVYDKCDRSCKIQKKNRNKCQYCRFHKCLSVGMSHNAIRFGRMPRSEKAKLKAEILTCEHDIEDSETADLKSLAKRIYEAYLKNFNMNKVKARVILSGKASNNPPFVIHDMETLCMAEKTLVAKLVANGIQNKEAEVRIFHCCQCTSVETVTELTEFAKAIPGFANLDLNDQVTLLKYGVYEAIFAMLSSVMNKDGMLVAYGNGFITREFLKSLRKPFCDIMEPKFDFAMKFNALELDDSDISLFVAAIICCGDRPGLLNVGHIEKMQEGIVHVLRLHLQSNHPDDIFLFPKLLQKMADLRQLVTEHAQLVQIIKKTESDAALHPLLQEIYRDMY
Sequence of Retinoic acid receptor RXR-alpha (Homo sapiens) (P19793 whole entry, looked up, the tested form may be a part): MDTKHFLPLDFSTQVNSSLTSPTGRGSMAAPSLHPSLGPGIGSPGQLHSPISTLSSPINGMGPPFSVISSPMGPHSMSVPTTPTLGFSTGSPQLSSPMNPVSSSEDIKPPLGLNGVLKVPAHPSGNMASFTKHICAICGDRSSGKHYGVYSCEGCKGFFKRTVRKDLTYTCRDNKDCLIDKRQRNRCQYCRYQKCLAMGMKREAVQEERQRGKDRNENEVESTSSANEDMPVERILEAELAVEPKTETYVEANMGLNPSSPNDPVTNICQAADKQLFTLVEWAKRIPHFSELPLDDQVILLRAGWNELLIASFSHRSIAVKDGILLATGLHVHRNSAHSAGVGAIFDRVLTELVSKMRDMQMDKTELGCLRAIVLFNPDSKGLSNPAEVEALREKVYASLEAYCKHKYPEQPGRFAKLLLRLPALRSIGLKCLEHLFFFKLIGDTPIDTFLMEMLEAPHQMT
Sequence of human RAR-related Orphan Receptor gamma (RORg), RORC (gene 6097) (P51449 whole entry, looked up, the tested form may be a part): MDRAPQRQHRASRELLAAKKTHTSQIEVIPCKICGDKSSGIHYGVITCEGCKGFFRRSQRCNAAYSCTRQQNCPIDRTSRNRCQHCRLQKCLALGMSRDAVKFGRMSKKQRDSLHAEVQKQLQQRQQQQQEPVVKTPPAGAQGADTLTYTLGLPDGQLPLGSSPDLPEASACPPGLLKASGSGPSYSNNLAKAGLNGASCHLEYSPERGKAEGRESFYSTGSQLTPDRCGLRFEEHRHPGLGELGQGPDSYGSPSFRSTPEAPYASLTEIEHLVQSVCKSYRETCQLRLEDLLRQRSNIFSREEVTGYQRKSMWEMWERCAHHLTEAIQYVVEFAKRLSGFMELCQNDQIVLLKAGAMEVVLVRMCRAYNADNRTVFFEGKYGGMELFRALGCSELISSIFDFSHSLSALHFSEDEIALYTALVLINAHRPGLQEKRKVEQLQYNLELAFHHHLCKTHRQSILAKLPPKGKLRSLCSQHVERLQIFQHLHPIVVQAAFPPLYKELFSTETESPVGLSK
Sequence of human Peroxisome Proliferator-activated Receptor delta (PPARd), PPARD (gene 5467) (Q03181 whole entry, looked up): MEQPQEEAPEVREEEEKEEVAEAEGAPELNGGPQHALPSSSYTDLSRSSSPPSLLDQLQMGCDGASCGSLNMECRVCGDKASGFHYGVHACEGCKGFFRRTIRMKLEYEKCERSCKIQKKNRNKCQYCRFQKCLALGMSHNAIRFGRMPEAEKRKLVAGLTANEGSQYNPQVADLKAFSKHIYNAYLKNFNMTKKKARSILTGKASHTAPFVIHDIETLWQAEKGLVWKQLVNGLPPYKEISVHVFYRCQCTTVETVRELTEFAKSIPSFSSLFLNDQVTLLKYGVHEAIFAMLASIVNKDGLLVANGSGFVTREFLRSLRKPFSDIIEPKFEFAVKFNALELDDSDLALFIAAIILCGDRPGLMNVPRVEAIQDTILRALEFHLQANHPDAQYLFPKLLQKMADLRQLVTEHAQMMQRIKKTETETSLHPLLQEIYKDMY
Sequence of human Retinoic Acid Receptor gamma (RARg), RARG (gene 5916) (P13631 whole entry, looked up, the tested form may be a part): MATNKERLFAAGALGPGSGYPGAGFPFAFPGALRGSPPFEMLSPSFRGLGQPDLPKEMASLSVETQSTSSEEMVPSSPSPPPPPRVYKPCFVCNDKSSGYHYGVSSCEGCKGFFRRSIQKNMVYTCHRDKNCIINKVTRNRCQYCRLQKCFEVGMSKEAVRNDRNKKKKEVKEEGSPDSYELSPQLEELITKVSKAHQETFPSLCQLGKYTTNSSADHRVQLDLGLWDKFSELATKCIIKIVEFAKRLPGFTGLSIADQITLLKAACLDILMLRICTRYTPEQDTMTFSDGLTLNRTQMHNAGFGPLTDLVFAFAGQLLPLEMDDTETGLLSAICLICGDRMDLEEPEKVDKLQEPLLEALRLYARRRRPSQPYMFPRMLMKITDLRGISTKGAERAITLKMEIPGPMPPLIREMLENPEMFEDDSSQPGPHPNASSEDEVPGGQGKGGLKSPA

OCC(F)(OC(F)(F)C(F)(OC(F)(F)C(F)(F)C(F)(F)F)C(F)(F)F)C(F)(F)F (stereo not given)
inactive: [1] | [2] | [4] | [5] | [6]
active: [3] 3.78 µM and 2.59 µM | [5] 4.24 µM | [6] 3.33 µM | [7] 2.65 µM and 4.85 µM

CC(=O)OC(C)(C)C
inactive: [8] | [9] | [10] | [11] | [12] | [13] | [14] | [15]

CCOC(=O)C(=O)OCC
inactive: [8] | [9] | [16]

C=CC(=O)OCCCCCC
inactive: [8] | [9] | [11] | [13] | [15]

O=C(OCc1ccccc1)c1ccccc1O
active: [11] 62.7 µM
inactive: [8] | [9] | [13] | [15]

CC(=N[Si](C)(C)C)O[Si](C)(C)C
inactive: [8] | [9] | [16] | [12] | [15]

[O-]/[N+](=N\O)c1ccccc1
inactive: [8] | [9] | [11] | [12] | [14]
active: [10] 16.6 µM

CCNC(=S)NCC
inactive: [8] | [9] | [10] | [11] | [12]

CCCCCCCCCCCCCCCCCC(=O)OCCCCCCCCCCCCCC(C)C
inactive: [8] | [9] | [10] | [11] | [12] | [13] | [14] | [15]

CC(C)(C)c1ccc(S)cc1
inactive: [8] | [9] | [10] | [11] | [12] | [14]

O=c1cc[nH]cc1
inactive: [8] | [9] | [16] | [12] | [13] | [14] | [15]

CCCCCCCCSCc1cc(C)c(O)c(CSCCCCCCCC)c1
inactive: [8] | [9] | [11] | [16] | [12] | [13] | [14] | [15]

CC1=CC[C@@H](C(C)(C)O)CC1
inactive: [8] | [9] | [10] | [11] | [16] | [15]

COc1ccc(OC)cc1
inactive: [8] | [9] | [12]

CN(C)CCC=C1c2ccccc2CCc2ccccc21
inactive: [8] | [9] | [10] | [12] | [13] | [15]
active: [11] 24 µM

CCCCC/C=C\C=C\C(=O)OCC
active: [10] 28.5 µM | [11] 5.19 µM
inactive: [8] | [9] | [13]

CN(C)C(=O)Nc1ccccc1
inactive: [8] | [9] | [10] | [11] | [12]

OCCCO
inactive: [8] | [9] | [11] | [17] | [14] | [15]

CCCCCCC(C)O (stereo not given)
inactive: [8] | [9] | [10] | [11] | [13] | [14]

C=CCOC(=O)/C=C\C(=O)OCC=C
active: [8] 27.5 µM
inactive: [9] | [11] | [14]

CCCc1ccc(O)cc1
inactive: [8] | [9] | [11] | [12] | [13] | [14]

CCC(C)(CCCC(C)C)OC(C)=O (stereo not given)
active: [14] 64.8 µM
inactive: [8] | [9] | [10] | [11]

CC(=O)CCc1ccc(O)cc1
inactive: [8] | [9] | [11] | [12] | [14] | [15]

OCC=Cc1ccccc1
inactive: [8] | [9] | [11] | [12]

c1coc(CNc2ncnc3nc[nH]c23)c1
inactive: [8] | [9] | [10] | [16] | [12] | [13] | [15]
